PubChem BioAssay (NCATS)
The source made the active and inactive calls. Calls come from the whole dose curve.

Target: Tumor susceptibility gene 101 protein (Homo sapiens) (UniProt Q99816)
Test: qHTS Validation Assay for Iinhibitors of HIV-1 Budding by Blocking the Interaction of PTAP/TSG101 (AID 485342); note: 0% is about no effect
Details: TSG101-PTAP binding, fluorescence polarization, 4-point titration; series mostly up to 115 µM; fluorescence change: at the top concentration
From the text: NIH Molecular Libraries Probe Production Network [MLPCN]
NIH Chemical Genomics Center [NCGC]
PI Name: Dr. Eric Freed, NCI
Stages of the HIV-1 replication cycle, specifically virus assembly and release, provide underexploited targets for the development of novel antiviral inhibitors. The late stages of HIV-1 replication are mediated by the Gag precursor protein, Pr55Gag. Expression of Pr55Gag is both necessary and sufficient for the production of virus-like particles from Gag-expressing cells. The Gag protein hijacks key host proteins involved in endocytic machinery of the host cell to promote endosomal processing and viral budding. The budding process requires a direct interaction between a […] (PTAP) motif in the p6 domain of Gag and the cellular endosomal sorting protein known as Tsg101. In this way, the Gag PTAP motif promotes the host cells to recruit viral particles to the plasma membrane where the new viral particles are released, effectively turning the host cells into viral factories. A fluorescence anisotropy assay has been developed to quantitatively measure the PTAP-Tsg101 interaction which can be used to screen for inhibitors of this interaction.
NCGC Assay Protocol Summary:
Two uL of the Tsg101 binding domain in buffer (10 mM HEPES pH 7.5; 0.15 M NaCl, 0.01% Tween 20; 3 mM EDTA;0.1 mM TCEP) was dispensed into Greiner black MB 1536-well plates (final concentration 10 uM). Then, 23 nL of compounds or DMSO were delivered to each well using a pin tool. Finally, 2 uL of a FITC-labeled peptide containing the PTAP motif (1) in the same buffer was dispensed (50 nM final concentration) and the binding was allowed to proceed for 20 min. at r.t. Fluorescent polarization was determined using FITC excitation and polarized emission filters on a Perkin Elmer Viewlux.
Keywords: Tsg101, PTAP, Gag, HIV, fluorescent polarization, MLSMR, MLPCN, NIH Roadmap, qHTS, NCGC

Sequence of Tumor susceptibility gene 101 protein (Homo sapiens) (Q99816 whole entry, looked up): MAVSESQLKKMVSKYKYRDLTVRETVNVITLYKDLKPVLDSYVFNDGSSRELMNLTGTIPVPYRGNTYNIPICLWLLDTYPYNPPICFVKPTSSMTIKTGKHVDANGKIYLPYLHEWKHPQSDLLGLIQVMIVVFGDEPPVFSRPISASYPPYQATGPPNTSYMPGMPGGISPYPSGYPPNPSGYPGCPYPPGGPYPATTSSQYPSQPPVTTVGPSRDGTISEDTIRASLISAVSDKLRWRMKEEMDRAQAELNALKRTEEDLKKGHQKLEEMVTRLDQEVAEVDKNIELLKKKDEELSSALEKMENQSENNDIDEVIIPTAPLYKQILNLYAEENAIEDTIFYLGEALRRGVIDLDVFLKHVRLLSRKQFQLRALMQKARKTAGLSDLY

Structure (SMILES) | fluorescence change
CCCCCCCCCCCCCCCCCCOC[C@H](COP(=O)([O-])OCC[N+](C)(C)C)OC | -18.2% (inactive)
O=[N+]([O-])c1cccc2cn[nH]c12 | -0.276% (inactive)
COC(=O)[C@H](NC(=O)c1cc(-c2ccccc2)nc2ccccc12)c1ccccc1 | -10.3% (inactive)
C[C@]12C=CC(=O)C=C1CC[C@@H]1C2=CC[C@]2(C)[C@@H](C(=O)CN3CCN(c4cc(N5CCCC5)nc(N5CCCC5)n4)CC3)CC[C@@H]12 | 11.7% (inactive)
O=C(N[C@@H](Cc1ccccc1)C(=O)CCl)OCc1ccccc1 | 2.42% (inactive)
Nc1ncnc2c1ncn2C1CCCC1 | 2.7% (inactive)
O=c1onc2n1-c1cc(Br)ccc1OC2 | -6.11% (inactive)
CC1CCN=C(N)S1 (stereo not given) | -5.72% (inactive)
O=C(O)c1cc2cc(F)ccc2[nH]1 | 5.92% (inactive)
CCCCS(=N)(=O)CC[C@H](N)C(=O)O (stereo not given in full) | 1.69% (inactive)
CC(C)NC[C@H](O)COc1ccc(CC(N)=O)cc1 | 3.51% (inactive)
OC[C@H]1O[C@@H](n2cnc3cncnc32)[C@H](O)[C@@H]1O | 2.61% (inactive)
O=c1[nH]ccc2c(O)cccc12 | -2.99% (inactive)
C=CCNc1ncnc2ccc(Br)cc12 | 2.98% (inactive)
COc1cc(/C=C(\C#N)C(=O)Nc2nnc(C(F)(F)F)s2)ccc1OCc1ccc(C(F)(F)F)cc1C(F)(F)F | -11.8% (inactive)
Nc1nc2[nH]c(=O)cnc2c(=O)[nH]1 | 0.619% (inactive)
CCCN(CCc1ccccc1)C1CCc2c(O)cccc2C1 (stereo not given) | 1.39% (inactive)
O=C(O)c1cccnc1C(=O)O | 5.01% (inactive)
C[N+](C)(C)CC=O | 3.23% (inactive)
CC(C)NC[C@H](O)COc1cccc2ccccc12 | 0.63% (inactive)

Structure (SMILES) | fluorescence change
C=CC[C@H](N)C(=O)O | -4.7% (inactive)
c1ccc(C(NCc2cccnc2)(c2ccccc2)c2ccccc2)cc1 | -3.66% (inactive)
OC[C@H]1NC[C@@H](O)[C@@H]1O | 3.63% (inactive)
O=c1cc(O)cc(/C=C/c2ccc(O)c(O)c2)o1 | 19.1% (inactive)
CN[C@H](CC(=O)O)C(=O)O | 1.68% (inactive)
Cc1cccc(C(=O)NCN2CCN(c3ccccc3C#N)CC2)c1 | -2.32% (inactive)
NC1C=CC=C(C(=O)O)C1 (stereo not given) | 2.8% (inactive)
O=C1NC(=O)c2cc(Nc3ccccc3)c(Nc3ccccc3)cc21 | -0.846% (inactive)
CC(C)C[C@H](NC(=O)C1OC1C(=O)O)C(=O)NCCCCN=C(N)N (stereo not given in full) | 1.51% (inactive)
NC(N)=[N+]1CCc2ccccc2C1 | 2.4% (inactive)
N#CC(C#N)=C(N)/C(C#N)=C/c1ccc(O)cc1 | 4.42% (inactive)
CCCCCCC(=O)OC1CC(C)(C)NC(C)(C)C1 | -1.99% (inactive)
CCCCCCCCCCC(C)(C)C(=O)Nc1c(OC)cc(OC)cc1OC | -27% (inactive)
CC(N)=O | 2.32% (inactive)
O=C(c1ccc2c(c1)OCCO2)N1CCCCC1 | 3.62% (inactive)
CCCc1c(-c2ccc(O)cc2)nn(-c2ccc(O)cc2)c1-c1ccc(O)cc1 | -11.1% (inactive)
CCCC[C@@]1(C2CCCC2)Cc2cc(OCC(=O)O)c(Cl)c(Cl)c2C1=O | 4.81% (inactive)
NC1(C(=O)O)CCCCC1 | 0.199% (inactive)
CCCCC[C@H](CC(=O)NO)C(=O)N[C@H](C(=O)N1CCC[C@H]1CO)C(C)C | 0.758% (inactive)
CC[N+](CC)(CC)CC(=O)Nc1c(C)cccc1C | 1.06% (inactive)
